Source: PubChem (National Center for Advancing Translational Sciences (NCATS))
A selection: hits, their analogues and other compounds. The true share with any hit is near 12%.
G9a inh – qHTS Assay for Inhibitors of Histone Lysine Methyltransferase G9a; 8.8% of 350,000 active; Histone-lysine N-methyltransferase EHMT2 (Homo sapiens), Q96KQ7; AID 504332, 2011; G9a H3K9 monomethylation, AlphaScreen, 2 h; Potency, µM (titrated, usually from 102 µM), for the others: at the top dose activity, negative = inhibition, most hits filed as inhibitors; note: % is set by controls: 0 for no effect and ±100 for the full control effect; nearly all actives have a fitted effect of over 75% in size
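Quantitative HTS format: methyltransferase activity on a biotin-tagged H3K9 peptide is measured by AlphaScreen, using a rabbit anti-monomethyl-H3K9 antibody with streptavidin donor and anti-IgG acceptor beads. Final levels are 20 nM enzyme, 500 nM peptide, 20 uM SAM; 2 h RT.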
BAZ2B inh – qHTS Assay for Inhibitors of BAZ2B; Bromodomain adjacent to zinc finger domain protein 2B (Homo sapiens), Q9UIF8; AlphaScreen BAZ2B-H3K14Ac peptide displacement; Potency, µM (doses to about 114 µM), inactives show top-dose activity change, negative = inhibition, hits mostly inhibitors; 4.4% of 360,000 active; AID 504333, 2011; note: % is set by controls: 0 for no effect and ±100 for the full control effect; nearly all actives have a fitted effect of over 60% in size
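BAZ2B 50 nM plus b-H3(5-23)K14Ac 50 nM, PBS pH 7.4/0.01% Tween-20, 30 min RT; compound added (max 110 uM), 30 min RT; streptavidin donor/Ni-chelate acceptor beads 10 ug/mL final, 20 min dark; AlphaScreen read.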
HP1b binding inh – HTS for Inhibitors of HP1-beta Chromodomain Interactions with Methylated Histone Tails; AlphaScreen HP1-beta / biotin-H3K9me3 peptide binding; Potency, µM (series often up to 114 µM), for the others: top-dose activity change, negative = inhibition, hits mostly inhibitors; 0.56% of 390,000 active; note: nearly all actives have a fitted effect of over 70% in size
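AlphaScreen: HP1-beta (50 nM) preformed 30 min with biotin-H3(1-18)K9me3 peptide (50 nM) in PBS pH 7.4, 0.01% Tween-20. Compound added for 30 min at RT, then streptavidin donor/nickel chelate acceptor beads (10 ug/mL) for 30 min.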
JMJD2A Tudor inh – qHTS Assay for Inhibitors of JMJD2A-Tudor Domain; Lysine-specific demethylase 4A (Homo sapiens), O75164; AlphaScreen JMJD2A-Tudor / H3K4me3 peptide binding; Potency, µM (doses to about 114 µM), for the others: at the top dose activity change, negative = inhibition, usual class: inhibitors; 4.4% of 390,000 active; AID 504339, 2011; note: % is set by controls: 0 for no effect and ±100 for the full control effect; nearly all actives have a fitted effect of over 50% in size
Sfp inh – qHTS Assay for Inhibitors of Bacillus subtilis Sfp phosphopantetheinyl transferase (PPTase) | 4'-phosphopantetheinyl transferase ffp (Bacillus subtilis), Q9F4F7 | Biochemical Sfp PPTase activity, qHTS | Potency, µM, for inactives: largest response in the series, negative = inhibition, hits mostly inhibitors | 3.5% of 310,000 active | AID 1490, 2009;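 note: the enzyme is Sfp with the accession as filed and its product quenches rhodamine fluorescence; 0% = enzyme reaction without inhibitor and -100% = no enzyme wells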
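Sfp 15 nM + cpd, 15 min RT; start w/ rhodamine-CoA 5 uM, BHQ-2-YbbR 12.5 uM (final); 50 mM Hepes pH 7.6, 10 mM MgCl2, 0.01% NP-40, 0.01% BSA; read 525/598 nm at 0 and 30 min.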
L3MBTL1 inh – qHTS Assay for the Inhibitors of L3MBTL1 | Lethal(3)malignant brain tumor-like protein 1 (Homo sapiens), Q9Y468 | AlphaScreen L3MBTL1–H3K9me1 peptide binding | Potency, µM (titrated, usually from 57.1 µM), without a hit: at the top dose activity, negative = inhibition, actives largely listed as inhibitors | 0.66% of 230,000 active; note: % is set by controls: 0 for no effect and ±100 for the full control effect; nearly all actives have a fitted effect of over 60% in size
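AlphaScreen assay: L3MBTL1 (50 nM final) was preincubated 30 min at room temperature with biotinylated H3(1-15)K9me1 peptide (75 nM final), then 30 min with library compounds; streptavidin donor and nickel chelate acceptor beads (10 ug/mL final) added, 30 min dark.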
* hit, by the source's call; ? = inconclusive; . = no result given; [ ] = dose if it differs, or a comment. Calls come from the whole dose curve; as a rule, active = well fitted curve in the direction sought with a large enough effect; inconclusive = small, poorly fitted or top-dose-only effect, or another doubt; inactive = no such curve, though single readings can be large; an effect the other way counts as inactive or inconclusive. Potency is the fitted concentration of half-maximal effect.

SMILES	G9a inh	BAZ2B inh	HP1b binding inh	JMJD2A Tudor inh	Sfp inh	L3MBTL1 inh
COc1cc(CN2CCC(Cc3ccccc3)CC2)cc(OC)c1OC	.	79.4µM*	?	25.1µM*	-19.7%	3.0%
COc1cccc(N2CC(NC(=O)/C=C\c3ccc4c(c3)OCO4)CC2=O)c1 (centres undefined)	6.1%[59 µM]	-2.8%	23.0%	-9.7%	.	.
COc1cccc(-n2cc(C(=O)OCc3ccc(F)c(F)c3)c3ccccc3c2=O)c1	5.8%[59 µM]	14.4%	32.7%[57 µM]	-8.7%	.	.
CC(=O)c1ccc(Nc2nc(=O)c3cccnc3s2)cc1	?	-3.1%	19.9%	-11.3%	-23.7%	.
COc1cc(OC)c(C(=O)Nc2ncn[nH]2)cc1OC	.	.	32.0%	50.1µM*	.	.
O=C(NNC(=O)C1CCCCC1)C(=O)NC1CCCCC1	10µM*	0.8%	9.2%	?	-1.1%	8.7%
Cc1ccc(C(=O)Oc2c(S(=O)(=O)c3ccccc3)c(C)nn2-c2ccccc2)cc1	?	?	6.5%	14.1µM*	.	.
CCn1c2ccccc2c2cc(NC(=O)c3ccc([N+](=O)[O-])cc3)ccc21	?	7.1%	7.4%	-20.5%	-20.3%	-1.3%
OC(CN1CCN(c2ccccc2)CC1)Cn1c2ccccc2c2ccccc21 (centres undefined)	31.6µM*	?	-30.8%	?	9.7%	.
CN1CCC(OC(=O)C(Oc2ccc(Cl)cc2)Oc2ccc(Cl)cc2)CC1	-37.0%[12.7 µM]	.	.	.	10.7%	.
COc1ccc(S(=O)(=O)Nc2cccc(-c3ccc4nncn4n3)c2)c(OC)c1	11.2µM*	1.6%	?	2.7%	.	?
COc1ncc2nc(-c3cc(F)cc(F)c3)c(=O)n(Cc3cccs3)c2n1	-9.7%[12.7 µM]	.	.	.	?	.
Cc1ccc(-n2nnnc2SCC(=O)Nc2ccc(N3CCN(C)CC3)cc2)c(C)c1	50.1µM*	?	54.6%	6.6%	-6.6%	.
Cc1[nH]n(-c2ccccc2)c(=O)c1CCO	.	1.6%	35.8%	4.2%	15.4%	2.1%
CCOc1ccc(CN2CCNC(=O)C2CC(=O)NCCc2ccccn2)cc1 (centres undefined)	56.2µM*	-4.2%	46.4%	-6.2%	-8.8%	8.0%
O=C(CSc1nnc(C2CC2)n1-c1ccccc1)Nc1ccc(N2CCOCC2)cc1	56.2µM*	-29.8%	26.3%	-12.0%	-6.5%	.
COc1ccc(-c2cn3cccnc3n2)cc1NC(=O)c1ccc(Br)o1	2.82µM*	?	35.7%	?	?	4.0%
CCOC(=O)c1[nH]c(C)c(CCC(=O)NCc2ccc(N(C)C)cc2)c1C	?	-21.1%	29.3%[57 µM]	?	.	.
Cc1ccc(O)c(-c2cc(-c3ccccc3F)[nH]n2)c1	70.8%[12.7 µM]	8.1%	48.5%	5.0%	13.9%	.
Cc1ccc(C(=O)OCc2cc(=O)n3nc(-c4cccs4)sc3n2)cc1	17.3%[59 µM]	-31.7%	16.6%	-27.3%	.	.
Cc1ccnc(NC(c2ccccc2F)c2ccc3cccnc3c2O)c1 (centres undefined)	?	25.1µM*	7.0%	12.6µM*	.	.
Cc1ccc(CNC(=O)c2ccc(N3CCC4(CC3)CC(c3ccccc3)=NO4)c([N+](=O)[O-])c2)cc1	70.8µM*	-31.0%	?	-34.7%	8.9%	-2.4%
CCCCc1nc2c(c3c1C[C@H](C)OC3)CN(C(=O)c1ccco1)CC2	.	.	.	.	-2.2%	.
COc1cc(CNCc2ccc(OC)cc2OC)cc(OC)c1	5.5%[0.501 µM]	?	3.2%	28.2µM*	-18.7%	-6.8%[2.29 µM]
C[C@H]1Cc2c(-c3ccccc3)nc3c(c2CO1)CN(C(=O)c1cccnc1)CC3	.	.	.	.	8.2%	.
SMILES	G9a inh	BAZ2B inh	HP1b binding inh	JMJD2A Tudor inh	Sfp inh	L3MBTL1 inh
CCC(=O)NC(c1ccc(Cl)cc1Cl)c1ccc2cccnc2c1O (centres undefined)	16.5%	-4.6%	40.3%	-28.1%	6.8%	-12.7%
O=C(Nc1ccc(S(=O)(=O)NCc2ccco2)cc1)c1cccc(F)c1	56.2µM*	-29.1%	-16.3%	-20.1%	19.9%	.
COc1cc2c(cc1OC)CN(c1nc(-c3cccnc3)nc3ccccc13)CC2	50.1µM*	39.8µM*	-18.8%	?	-12.7%	.
Cc1[nH]c2ccccc2c1/C=N\NC(=O)c1ccco1	-1.8%[0.501 µM]	-17.6%	18.1%	-17.6%	1.0%	.
O=C(O)CN1C(=O)S/C(=C\c2cccnc2)C1=O	.	50.1µM*	5.6%[57 µM]	-18.1%	56.2µM*	.
CC(C)c1ccccc1OCC(=O)Nc1ccc2[nH]ncc2c1	70.8µM*	0.0%	28.6%	-30.6%	12.0%	.
CCCn1nnnc1NCc1ccc(N(CC)CC)cc1	15.8µM*	?	-0.1%	-25.9%	-0.9%	.
COc1ccc(-c2noc(CCCC(=O)Nc3ccc(C(N)=O)cc3)n2)cc1	13.8%[59 µM]	1.7%	14.1%	-6.6%	8.3%	0.3%
CCOC(=O)c1cccc(NC(=O)CSc2nnc(COc3ccccc3)n2CC)c1	17.5%[2.33 µM]	3.9%	17.7%	-16.3%	15.0%	2.6%
Cn1cc(C(=O)N2CCCCC2)c(=O)c2cc(S(=O)(=O)N3CCCC3)ccc21	16.7%	-16.6%	22.1%	-16.7%	14.5%	.
Cc1ccc(S(=O)(=O)N(C)C)cc1NC(=O)CSc1nc2ncc(Cl)cc2[nH]1	35.5µM*	3.9%	-5.7%	-19.3%	.	8.5%
O=S(=O)(Nc1ccc(-c2ccc(N3CCCCC3)nn2)cc1)c1ccc(OC(F)(F)F)cc1	-19.8%[59 µM]	-14.8%	-6.4%[57 µM]	-24.6%	.	.
CC1(C)OC2C(CO)OC(n3cnc4c(=O)[nH]c(N)nc43)C2O1 (centres undefined)	.	.	.	.	-2.4%	.
CCCC(C)NS(=O)(=O)c1ccccc1 (centres undefined)	-0.8%	12.3%	37.9%	6.6%	0.1%	-8.4%
Cc1c(CNC2CCCCC2)c(C(=O)O)c(C)n1Cc1ccccc1F	-3.0%[59 µM]	-10.0%	11.9%	-9.7%	.	.
CC(=O)c1cccc(CN2CCCC(C(=O)c3ccc4c(c3)OCO4)C2)c1 (centres undefined)	.	-14.8%	23.6%	-21.7%	-4.4%	-8.3%
COc1ccc(S(=O)(=O)Oc2ccc(C(=S)N3CCOCC3)cc2OC)cc1	.	-3.7%	19.6%	-22.1%	2.4%	-0.6%
